# Tests used:
# [1] = target: T1, Inhibitor of nuclear factor kappa-B kinase subunit epsilon (Homo sapiens) (UniProt Q14164); conditions: at 1 µM;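 further: reported values are averaged percent inhibition figures against human IKKε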
# T1 sequence (whole entry): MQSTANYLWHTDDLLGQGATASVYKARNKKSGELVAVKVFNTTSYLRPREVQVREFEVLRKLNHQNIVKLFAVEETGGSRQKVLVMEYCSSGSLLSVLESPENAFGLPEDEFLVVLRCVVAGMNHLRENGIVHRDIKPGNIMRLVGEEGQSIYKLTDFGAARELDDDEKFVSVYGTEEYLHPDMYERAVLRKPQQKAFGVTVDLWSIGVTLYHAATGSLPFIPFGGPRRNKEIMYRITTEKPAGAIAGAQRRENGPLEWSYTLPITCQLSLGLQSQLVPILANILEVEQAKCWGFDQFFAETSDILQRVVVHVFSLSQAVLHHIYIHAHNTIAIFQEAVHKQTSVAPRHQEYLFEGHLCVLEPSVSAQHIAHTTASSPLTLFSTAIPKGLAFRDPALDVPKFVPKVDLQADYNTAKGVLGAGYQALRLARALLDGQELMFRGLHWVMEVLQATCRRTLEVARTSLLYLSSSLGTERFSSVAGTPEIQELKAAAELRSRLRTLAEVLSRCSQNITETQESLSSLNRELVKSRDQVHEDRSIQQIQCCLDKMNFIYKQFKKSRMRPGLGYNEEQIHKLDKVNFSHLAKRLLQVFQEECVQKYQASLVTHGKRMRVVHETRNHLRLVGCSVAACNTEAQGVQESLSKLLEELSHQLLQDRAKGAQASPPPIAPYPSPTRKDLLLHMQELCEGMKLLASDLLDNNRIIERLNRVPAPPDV
# [2] = target: T2, Serine/threonine-protein kinase Nek1 (Homo sapiens) (UniProt Q96PY6); conditions: at 0.1 µM
# T2 sequence (whole entry): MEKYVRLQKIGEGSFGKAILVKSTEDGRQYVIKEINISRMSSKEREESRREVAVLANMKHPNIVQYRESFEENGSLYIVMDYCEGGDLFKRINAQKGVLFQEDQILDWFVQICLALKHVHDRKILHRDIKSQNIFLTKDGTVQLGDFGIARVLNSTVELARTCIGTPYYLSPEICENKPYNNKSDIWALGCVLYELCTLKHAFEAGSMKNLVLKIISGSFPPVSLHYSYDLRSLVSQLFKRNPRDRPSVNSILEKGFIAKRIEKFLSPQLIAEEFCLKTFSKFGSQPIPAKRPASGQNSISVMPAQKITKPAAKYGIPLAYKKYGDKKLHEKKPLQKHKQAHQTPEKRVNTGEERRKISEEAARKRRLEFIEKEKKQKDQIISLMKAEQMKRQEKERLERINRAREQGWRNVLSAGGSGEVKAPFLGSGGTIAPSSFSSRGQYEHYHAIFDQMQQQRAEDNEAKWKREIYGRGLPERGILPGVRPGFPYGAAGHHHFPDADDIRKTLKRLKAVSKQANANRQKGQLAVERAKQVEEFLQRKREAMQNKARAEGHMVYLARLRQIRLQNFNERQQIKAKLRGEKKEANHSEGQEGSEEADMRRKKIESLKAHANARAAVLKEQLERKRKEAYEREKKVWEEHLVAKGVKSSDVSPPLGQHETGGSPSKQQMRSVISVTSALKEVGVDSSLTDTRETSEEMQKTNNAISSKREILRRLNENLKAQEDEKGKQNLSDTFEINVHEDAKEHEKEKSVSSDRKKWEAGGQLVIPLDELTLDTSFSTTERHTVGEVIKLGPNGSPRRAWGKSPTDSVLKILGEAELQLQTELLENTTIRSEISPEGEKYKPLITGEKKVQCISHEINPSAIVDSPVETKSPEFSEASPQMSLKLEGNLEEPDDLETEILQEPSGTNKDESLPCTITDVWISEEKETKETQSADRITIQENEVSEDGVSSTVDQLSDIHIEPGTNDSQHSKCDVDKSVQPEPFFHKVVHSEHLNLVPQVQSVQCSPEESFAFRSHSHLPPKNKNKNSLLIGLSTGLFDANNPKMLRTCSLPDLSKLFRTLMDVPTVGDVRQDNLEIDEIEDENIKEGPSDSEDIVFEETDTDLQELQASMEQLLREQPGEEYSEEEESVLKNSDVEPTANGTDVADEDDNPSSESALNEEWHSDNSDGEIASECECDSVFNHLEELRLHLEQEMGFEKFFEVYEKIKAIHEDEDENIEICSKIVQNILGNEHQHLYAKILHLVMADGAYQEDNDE
# [3] = target: T2, Serine/threonine-protein kinase Nek1 (Homo sapiens); conditions: at 1 µM
# [4] = target: T3, Serine/threonine-protein kinase Nek2 (Homo sapiens) (UniProt P51955); conditions: at 0.1 µM
# T3 sequence (whole entry): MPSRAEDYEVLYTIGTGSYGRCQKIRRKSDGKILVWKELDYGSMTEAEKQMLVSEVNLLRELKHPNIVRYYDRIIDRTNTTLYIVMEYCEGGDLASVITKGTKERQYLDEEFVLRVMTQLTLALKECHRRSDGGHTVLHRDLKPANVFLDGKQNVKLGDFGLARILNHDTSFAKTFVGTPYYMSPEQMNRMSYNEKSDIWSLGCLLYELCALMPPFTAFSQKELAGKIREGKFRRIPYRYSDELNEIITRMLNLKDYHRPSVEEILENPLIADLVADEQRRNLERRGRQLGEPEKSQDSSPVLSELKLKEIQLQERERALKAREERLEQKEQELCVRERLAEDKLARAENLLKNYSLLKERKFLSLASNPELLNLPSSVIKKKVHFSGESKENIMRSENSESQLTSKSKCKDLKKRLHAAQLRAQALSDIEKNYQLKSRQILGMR
# [5] = target: T3, Serine/threonine-protein kinase Nek2 (Homo sapiens); conditions: at 1 µM
# [6] = target: Serine/threonine-protein kinase Nek6 (Homo sapiens) (UniProt Q9HC98); conditions: at 0.1 µM
# [7] = target: Serine/threonine-protein kinase Nek6 (Homo sapiens) (UniProt Q9HC98); conditions: at 1 µM
# [8] = target: Serine/threonine-protein kinase Nek7 (Homo sapiens) (UniProt Q8TDX7); conditions: at 0.1 µM
# [9] = target: Serine/threonine-protein kinase Nek7 (Homo sapiens) (UniProt Q8TDX7); conditions: at 1 µM
# [10] = target: T4, Serine/threonine-protein kinase Nek9 (Homo sapiens) (UniProt Q8TD19); conditions: at 0.1 µM;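 further: reported value is the mean percent inhibition of NEK9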
# T4 sequence (whole entry): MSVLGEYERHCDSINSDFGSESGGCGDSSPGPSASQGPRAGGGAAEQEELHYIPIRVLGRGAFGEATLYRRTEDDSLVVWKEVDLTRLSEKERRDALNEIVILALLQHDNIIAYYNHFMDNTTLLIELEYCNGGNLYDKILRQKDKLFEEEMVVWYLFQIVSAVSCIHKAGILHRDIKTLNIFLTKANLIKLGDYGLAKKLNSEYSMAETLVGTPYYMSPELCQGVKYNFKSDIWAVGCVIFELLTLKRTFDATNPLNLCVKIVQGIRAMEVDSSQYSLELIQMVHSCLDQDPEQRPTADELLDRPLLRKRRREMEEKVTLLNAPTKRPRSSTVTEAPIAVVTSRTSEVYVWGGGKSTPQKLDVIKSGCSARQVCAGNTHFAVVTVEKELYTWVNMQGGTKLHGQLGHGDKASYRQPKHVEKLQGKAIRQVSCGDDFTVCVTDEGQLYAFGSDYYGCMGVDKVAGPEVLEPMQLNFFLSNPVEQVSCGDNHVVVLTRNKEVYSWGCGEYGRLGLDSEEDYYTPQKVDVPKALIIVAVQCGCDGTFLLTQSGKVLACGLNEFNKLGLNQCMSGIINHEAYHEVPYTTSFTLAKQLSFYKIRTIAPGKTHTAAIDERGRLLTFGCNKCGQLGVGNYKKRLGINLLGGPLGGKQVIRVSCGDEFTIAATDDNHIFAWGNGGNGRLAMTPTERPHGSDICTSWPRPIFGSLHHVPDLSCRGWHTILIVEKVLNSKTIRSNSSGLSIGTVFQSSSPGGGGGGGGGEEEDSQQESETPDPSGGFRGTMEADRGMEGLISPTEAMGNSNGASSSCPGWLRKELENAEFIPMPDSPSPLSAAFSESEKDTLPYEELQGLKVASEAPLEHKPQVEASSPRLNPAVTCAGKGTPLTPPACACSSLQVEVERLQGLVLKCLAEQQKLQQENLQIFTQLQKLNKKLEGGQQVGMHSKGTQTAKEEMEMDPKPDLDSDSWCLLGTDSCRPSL
# Sequence of Serine/threonine-protein kinase Nek7 (Homo sapiens) (Q8TDX7 whole entry, looked up): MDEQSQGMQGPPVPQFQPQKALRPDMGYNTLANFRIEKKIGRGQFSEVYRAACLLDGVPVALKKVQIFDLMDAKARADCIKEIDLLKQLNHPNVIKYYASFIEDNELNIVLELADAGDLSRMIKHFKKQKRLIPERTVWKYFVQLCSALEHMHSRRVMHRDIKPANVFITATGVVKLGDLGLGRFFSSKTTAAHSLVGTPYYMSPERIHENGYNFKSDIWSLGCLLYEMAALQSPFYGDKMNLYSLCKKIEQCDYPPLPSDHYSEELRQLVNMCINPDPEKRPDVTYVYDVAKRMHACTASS
# Sequence of Serine/threonine-protein kinase Nek6 (Homo sapiens) (Q9HC98 whole entry): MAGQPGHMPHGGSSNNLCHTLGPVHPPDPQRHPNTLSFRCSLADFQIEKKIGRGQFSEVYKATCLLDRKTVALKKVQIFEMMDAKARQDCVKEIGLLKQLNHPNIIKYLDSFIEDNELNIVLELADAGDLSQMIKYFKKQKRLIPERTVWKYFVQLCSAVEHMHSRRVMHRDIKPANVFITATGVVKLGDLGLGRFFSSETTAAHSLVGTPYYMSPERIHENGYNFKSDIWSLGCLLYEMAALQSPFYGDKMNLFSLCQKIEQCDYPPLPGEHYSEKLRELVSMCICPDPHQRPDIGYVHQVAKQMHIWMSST
smiles,measurement,setting,value
CCCN1CCCC(c2ccc(Nc3nc(Nc4cc(F)ccc4C(N)=O)c4cc[nH]c4n3)c(OC)c2)C1 (stereo not given),inhibition,[1],8.28%
same,inhibition,[2],3.63%
same,inhibition,[3],21.6%
same,inhibition,[4],6.55%
same,inhibition,[5],11.1%
same,inhibition,[6],1.92%
same,inhibition,[7],3.03%
same,inhibition,[8],6.42%
same,inhibition,[9],7.03%
same,inhibition,[10],9.57%

# From ChEMBL document CHEMBL1961873, “Compounds: GSK PKIS; Assays: Nanosyn kinase panel” (2012)
